This is a sample that favours compounds with a hit; in the whole collection about 1.8% have one here.
ERp5 block = inhibitors of human ERp5; Q15084; ERp5 insulin aggregation, absorbance 650 nm, 90 min; inhibition, % at 9.99 µM; 350,000 tested, 0.05% active; AID 651711;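 active means mean replicate inhibition above about 25%, with every replicate also reaching it, limit read from the data, passing the limit was not always enough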
Target sequence (Q15084 whole entry, looked up): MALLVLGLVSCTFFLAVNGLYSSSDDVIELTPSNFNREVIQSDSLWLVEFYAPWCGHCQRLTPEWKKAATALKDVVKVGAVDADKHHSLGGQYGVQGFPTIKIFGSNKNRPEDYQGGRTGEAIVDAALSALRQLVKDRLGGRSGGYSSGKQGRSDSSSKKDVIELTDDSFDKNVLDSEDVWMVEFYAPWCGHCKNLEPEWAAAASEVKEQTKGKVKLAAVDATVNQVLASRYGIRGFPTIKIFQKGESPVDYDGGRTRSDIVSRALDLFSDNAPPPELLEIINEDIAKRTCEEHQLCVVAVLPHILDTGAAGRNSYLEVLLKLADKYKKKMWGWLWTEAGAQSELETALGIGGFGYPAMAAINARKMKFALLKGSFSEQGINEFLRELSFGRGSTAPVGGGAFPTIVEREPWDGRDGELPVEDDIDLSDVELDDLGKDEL
PDI inh = PDI (human) enzyme inhibition. inhibition, % at 10 µM. PDI insulin aggregation turbidity, A650, 90 min. 350,000 tested, 0.052% active;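 active means mean inhibition across replicates of 30% or more, whatever share of single replicates reach that level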
ERAP1 inh = ERAP1 (human) enzyme inhibition; Q9NZ08; recombinant ERAP1, Leu-AMC fluorescence, 60 min; inhibition, % at 10.7 µM; 340,000 tested, 0.15% active; AID 652197;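 active means mean replicate inhibition of at least 30%, or all replicates individually reaching that 30% level; inactive means mean below 30% and not every replicate reaching it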;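 further: 0% = neutral control wells and 100% = L-leucinethiol positive control wells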
MLL AF4-AF9 inh = inhibitors of human MLL-AF4/AF9 interaction | P42568 | AlphaScreen, biotin-AF4 peptide binding to FLAG-AF9 | inhibition, % at 10 µM | 350,000 tested, 0.47% active | AID 651704;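 active means every replicate reaching a set inhibition limit, whatever the replicate mean, cut at about 25% in these data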;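 further: 0% = plate neutral control median and 100% = total signal loss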
DENV2 CPE rescue = protects cells from dengue virus 2 cytopathic effect; DENV2-infected cells, cytopathic effect rescue, plate reader; CPE inhibition, % at 9.99 µM; 350,000 tested, 1.7% active; in the data active means CPE inhibition above about 20%, passing the limit was not always enough; tested in BHK-21 cells;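 further: 0% = median of neutral control wells and 100% = median of positive control wells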
An asterisk follows results filed as active; ! = a repeat was not active.

Results for O=C(c1cccc(S(=O)(=O)NCc2ccccc2)c1)N1CCN(c2ccc(F)cc2)CC1 ?
ERp5 block: 5.3; PDI inh: 4.1; ERAP1 inh: 1.3; MLL AF4-AF9 inh: 25.7*; DENV2 CPE rescue: -2.5

What do the screens show for `C[C@@H]1CCCCO[C@H](CN(C)S(=O)(=O)c2ccc(Cl)cc2)[C@H](C)CN([C@H](C)CO)C(=O)c2cc(N(C)C)ccc2O1`?
ERp5 block: 1.3; ERAP1 inh: -2.0; MLL AF4-AF9 inh: 7.4; DENV2 CPE rescue: 88.6*

What do the screens show for `COc1ccccc1C(=O)COC(=O)CCN=C1NS(=O)(=O)c2ccccc21`?
ERp5 block: -7.0; PDI inh: 8.0; ERAP1 inh: 1.6; MLL AF4-AF9 inh: -4.9; DENV2 CPE rescue: 2.3

How did O=C(c1ccccn1)N1C[C@H]2[C@@H](c3ccccc31)[C@H](CO)N2C(=O)CC1CC1 do in these assays?
ERp5 block: 2.0; ERAP1 inh: 2.6; MLL AF4-AF9 inh: -4.0; DENV2 CPE rescue: inconclusive

Results for CC(C)C[C@@H](CN=[N+]=[N-])N1CCN(CC(C)C)CCC1=O ?
ERp5 block: -6.5; PDI inh: -0.1; ERAP1 inh: -4.2; MLL AF4-AF9 inh: -7.0; DENV2 CPE rescue: 87.0*

Results for CCNC(=O)C1(C)CCN(Cc2noc(-c3c(C)noc3C)n2)C1 (configuration not stated) ?
ERp5 block: -8.4; PDI inh: 8.6; ERAP1 inh: 9.0; MLL AF4-AF9 inh: -6.1; DENV2 CPE rescue: 44.6*

What do the screens show for `O=C(C[C@@H]1C=C[C@@H](NC(=O)CN2CCOCC2)[C@H](CO)O1)NCc1cccc(F)c1`?
ERp5 block: 3.5; ERAP1 inh: 2.9; MLL AF4-AF9 inh: 0.4; DENV2 CPE rescue: 5.6

What do the screens show for `O=C(CN1CCOCC1)NCC[C@@H]1CC[C@@H](NC(=O)Cc2ccccn2)[C@H](CO)O1`?
ERp5 block: 2.2; ERAP1 inh: 0.7; MLL AF4-AF9 inh: -0.4; DENV2 CPE rescue: -1.6

What do the screens show for `CC1(C)CC2CC(C)(CN2/C=C2/CCCCC2=O)C1` (configuration not stated)?
ERp5 block: 7.1; PDI inh: -4.2; ERAP1 inh: 0.3; MLL AF4-AF9 inh: 32.2*; DENV2 CPE rescue: 3.2

Results for CN1c2ccc(-c3cccc(C#N)c3)cc2[C@@H]2[C@@H](CCN2S(=O)(=O)c2cccc(F)c2)[C@@H]1CO ?
DENV2 CPE rescue: 72.7*

How did CN(C)CCCN(C(=O)c1ccc2c(c1)OCCO2)c1nc2cc3c(cc2s1)OCO3 do in these assays?
ERp5 block: 1.5; PDI inh: 0.3; ERAP1 inh: -2.1; MLL AF4-AF9 inh: 4.9; DENV2 CPE rescue: 1.0

Results for C=C(C)C(=O)N1CC2(CC(c3cccc(NC(=O)COc4ccc(Cl)cc4)c3)=NO2)C[C@@H]1C(N)=O (some centres not stated) ?
ERp5 block: -3.9; PDI inh: -4.2; ERAP1 inh: -5.8; MLL AF4-AF9 inh: 0.2; DENV2 CPE rescue: 34.0*

What do the screens show for `CC(C)NC(=O)Nc1ccc2c(c1)C(=O)N([C@@H](C)CO)C[C@H](C)[C@@H](CN(C)C(=O)Nc1cccc3ccccc13)O2`?
ERp5 block: -2.9; ERAP1 inh: 1.8; MLL AF4-AF9 inh: -2.4; DENV2 CPE rescue: inconclusive

How did COC(=O)c1ccc(CN2C(=O)[C@]3(OCCC=C[C@H]3C)c3ccccc32)cc1 do in these assays?
ERp5 block: 1.4; ERAP1 inh: 3.3; DENV2 CPE rescue: -2.3

Results for CC(=O)NCCOc1cccc2ccccc12 ?
PDI inh: -1.2

How did CC(C)NC(=O)Nc1ccc2c(c1)CC(=O)N([C@H](C)CO)C[C@H](C)[C@@H](CN(C)Cc1ccc(C(=O)Nc3ccccc3N)cc1)O2 do in these assays?
ERp5 block: 1.5; ERAP1 inh: 0.7; MLL AF4-AF9 inh: -3.4; DENV2 CPE rescue: 12.7

How did C[C@H]1CN([C@@H](C)CO)C(=O)c2cccc(NS(C)(=O)=O)c2O[C@@H]1CN(C)Cc1ccc(C(=O)Nc2ccccc2N)cc1 do in these assays?
ERp5 block: 3.8; ERAP1 inh: 3.0; MLL AF4-AF9 inh: 5.4; DENV2 CPE rescue: 75.1*

How did COc1ccc(C(=O)N/N=C(\C)CC(=O)Nc2ccc(N(C)C)cc2)c(OC)c1 do in these assays?
ERp5 block: 0.9; PDI inh: -1.4; ERAP1 inh: 10.7; MLL AF4-AF9 inh: 7.9; DENV2 CPE rescue: 115.6*

What do the screens show for `Cc1ccccc1-c1ccccc1[C@H]1[C@@H](CO)N(C(=O)c2ccccc2)[C@H]1C#N`?
ERp5 block: 2.8; ERAP1 inh: -0.6; MLL AF4-AF9 inh: -9.2; DENV2 CPE rescue: 1.5

What do the screens show for `Cc1ccc(S(=O)(=O)Nc2ccc3c(c2)C(=O)N([C@H](C)CO)C[C@@H](C)[C@H](CN(C)C(=O)Nc2ccc(F)cc2)O3)cc1`?
ERp5 block: -0.4; ERAP1 inh: 2.5; MLL AF4-AF9 inh: -3.1; DENV2 CPE rescue: 12.0

What do the screens show for `C[C@H]1CN([C@@H](C)CO)C(=O)Cc2cc(NC(=O)Cc3cn(C)c4ccccc34)ccc2O[C@@H]1CN(C)C(=O)Nc1cccc2ccccc12`?
ERp5 block: -2.8; ERAP1 inh: 1.8; MLL AF4-AF9 inh: -2.2; DENV2 CPE rescue: 21.3*

Results for O=C(CCN1CCCCC1)N[C@H]1CC[C@@H](CCNS(=O)(=O)c2ccccc2)O[C@H]1CO ?
ERp5 block: -2.6; MLL AF4-AF9 inh: 0.6; DENV2 CPE rescue: -5.4

What do the screens show for `C[C@H](CO)N1C[C@H](C)[C@H](CN(C)C(=O)Nc2ccc(C(F)(F)F)cc2)OCCCC[C@H](C)Oc2ccc(NS(=O)(=O)c3ccccc3)cc2C1=O`?
ERp5 block: -3.3; ERAP1 inh: -7.0; MLL AF4-AF9 inh: -15.1; DENV2 CPE rescue: 40.5*

How did CN(C)C(=O)c1cccc(-c2ccc(C3[C@H]4CNC[C@@H]3N4Cc3cc(F)ccc3F)cc2)c1 (some centres not stated) do in these assays?
ERp5 block: 0.6; ERAP1 inh: 0.2; MLL AF4-AF9 inh: 4.4; DENV2 CPE rescue: 81.5*!

What do the screens show for `C/C=C(\C)CN1CCC(n2nccc2NC(=O)CCc2ccccc2)CC1`?
ERp5 block: 1.5; PDI inh: -5.8; ERAP1 inh: -0.1; MLL AF4-AF9 inh: -1.8; DENV2 CPE rescue: 100.7*

What do the screens show for `COc1ccc(S(=O)(=O)N(C)C[C@@H]2OCc3cnnn3CCCC(=O)N([C@@H](C)CO)C[C@H]2C)cc1`?
ERp5 block: -0.2; PDI inh: -14.0; ERAP1 inh: 1.1; MLL AF4-AF9 inh: -0.9; DENV2 CPE rescue: 27.9*!

How did COc1cccc(C(=O)Nc2ccc3c(c2)OC[C@@H](C)N(C(C)=O)C[C@H](C)[C@H](OC)CN(C)C3=O)c1 do in these assays?
ERp5 block: -2.3; ERAP1 inh: 0.4; MLL AF4-AF9 inh: -0.8; DENV2 CPE rescue: -8.2

Results for CN(CC(=O)Nc1ccc(F)c(F)c1F)C(=O)c1cc(-c2ccncc2)nc2ccccc12 ?
ERp5 block: 29.0*; PDI inh: -2.0; ERAP1 inh: 2.1; MLL AF4-AF9 inh: 2.2; DENV2 CPE rescue: 4.0

What do the screens show for `C[C@H](NC(=O)C[C@@H]1CC[C@@H]2[C@H](COC[C@H](O)CN2C(=O)Nc2ccccc2)O1)c1ccccc1`?
ERp5 block: -3.5; ERAP1 inh: 0.7; MLL AF4-AF9 inh: -3.0; DENV2 CPE rescue: 34.1*

Results for Cc1ccc(Cc2c(-c3ccc(C)cc3)nc3ccc(Cl)cn23)cc1 ?
ERp5 block: -4.3; PDI inh: -9.9; ERAP1 inh: 2.8; MLL AF4-AF9 inh: 1.6; DENV2 CPE rescue: 24.6*

Results for C[C@H]1CN([C@@H](C)CO)C(=O)Cc2cc(NC(=O)Nc3cccc4ccccc34)ccc2O[C@H]1CN(C)C ?
ERp5 block: 3.1; ERAP1 inh: -3.2; MLL AF4-AF9 inh: -0.3; DENV2 CPE rescue: -2.1
